For twelve compounds, growth results are on record in PubChem BioAssay (NCI).

Holding throughout (test): NCI-60 one-dose screen, 48 h (100 = growth as untreated, 0 = no growth, -100 = all killed)
The subject of one assay is NCI-H23 lung. To be noted: 10 µM unless noted.
The subject of a further assay is HOP-62 NSCLC. To be noted: 10 µM unless noted.
Another assay relates to NCI-H460 lung. To be noted: 10 µM unless noted.
Another assay deals with HOP-92 NSCLC. To be noted: 10 µM.
Another assay deals with NCI-H522 lung. To be noted: 10 µM.
A further assay concerns A549/ATCC NSCLC. To be noted: 10 µM unless noted.
A further assay has as its system 786-0 renal. To be noted: 10 µM unless noted.
Another assay relates to COLO 205 colon. To be noted: 10 µM unless noted.
In a further assay the test system is NCI-H322M lung. To be noted: 10 µM unless noted.

Where “and” joins values, the source holds several entries; their conditions need not be identical. Equal values may be shown once. The panel holds about 83,000 compounds, 20% with a hit somewhere; the sample as a whole holds those more often.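 48-hour exposure, single concentration, 96-well plates; percent growth endpoint where 0 means no net growth. Active: below 10.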 Calls of active or inactive are those of the source.

Turning to `ClCCOCCOc1ccc(C2CCCCC2)cc1`, the growth is 113% (inactive) in the assay on NCI-H23 lung; 92.3% (inactive) in the assay on HOP-62 NSCLC; 106% (inactive) in the assay on NCI-H460 lung; 87.9% (inactive) in the assay on HOP-92 NSCLC; 93.8% (inactive) with NCI-H522 lung; 86.6% (inactive) in the assay on A549/ATCC NSCLC. Also, the growth was 88.8% (inactive) in the assay with 786-0 renal and 111% (inactive) in the assay with COLO 205 colon.
Consider `CC1CCC2(C(=O)O)CCC3(C)C(=CCC4C5(C)CCC(O)C(C)(C)C5CCC43C)C2C1C` (centres undefined), for which the growth in the assay with NCI-H23 lung was 91.9% (inactive) and 88.2% (inactive); in the assay with HOP-62 NSCLC, 5.46% (active) and 102% (inactive); in the assay with NCI-H460 lung, 44.5% (inactive) and 89.9% (inactive); with HOP-92 NSCLC, 42.5% (inactive) and 65.8% (inactive); in the assay with NCI-H522 lung it was 31.1% (inactive) and 84.1% (inactive); in the assay with A549/ATCC NSCLC it was 24% (inactive) and 75.4% (inactive). In addition, the growth is -31.3% (active) and 76.1% (inactive) in the assay on 786-0 renal; 78.5% (inactive) and 110% (inactive) in the assay with COLO 205 colon.
As to `OC1COC(OCc2ccccc2)C(O)C1O` (centres undefined), the growth was 106% (inactive) with NCI-H23 lung; 90.6% (inactive) in the assay with NCI-H322M lung; 101% (inactive) in the assay on HOP-62 NSCLC; 106% (inactive) in the assay with NCI-H460 lung; 105% (inactive) in the assay with 786-0 renal; 115% (inactive) in the assay on COLO 205 colon.
As to `COc1ccc(N/C=C/C2=[N+](C)c3ccccc3C2(C)C)c(OC)c1`, the growth in the assay with NCI-H23 lung was 79.8% (inactive); in the assay on HOP-62 NSCLC, 92.7% (inactive); in the assay on NCI-H460 lung it was 96.3% (inactive); in the assay on HOP-92 NSCLC, 69.5% (inactive); in the assay with NCI-H522 lung, 89.9% (inactive); in the assay on A549/ATCC NSCLC it was 92.9% (inactive). The growth is 88.9% (inactive) with 786-0 renal and 99.5% (inactive) in the assay on COLO 205 colon.
As for `NC(=O)NCCCC(N)C(=O)O` (centres undefined), the growth in the assay with NCI-H23 lung is 103% (inactive); with HOP-62 NSCLC, 98.4% (inactive); in the assay on NCI-H460 lung, 108% (inactive); in the assay with A549/ATCC NSCLC, 104% (inactive); in the assay on 786-0 renal, 101% (inactive); in the assay on COLO 205 colon, 106% (inactive).
Turning to `O=[N+]([O-])c1cccc(SSc2cccc([N+](=O)[O-])c2)c1`, the growth in the assay with NCI-H23 lung was 98.8% (inactive); with NCI-H322M lung it was 116% (inactive); with HOP-62 NSCLC it was 89.8% (inactive); in the assay with NCI-H460 lung, 109% (inactive); in the assay with NCI-H522 lung, 96.8% (inactive); in the assay on A549/ATCC NSCLC it was 100% (inactive). Moreover, the growth with 786-0 renal is 103% (inactive); in the assay with COLO 205 colon, 82.1% (inactive).
As to `O=C1OC(c2ccccc2)=N/C1=C\c1ccccc1`, the growth is 99.8% (inactive) in the assay with NCI-H23 lung; 96.2% (inactive) with NCI-H322M lung; 99.6% (inactive) in the assay with HOP-62 NSCLC; 103% (inactive) in the assay on NCI-H460 lung; 88.7% (inactive) with HOP-92 NSCLC; 108% (inactive) in the assay with NCI-H522 lung. For the same compound, the growth in the assay on A549/ATCC NSCLC was 95.6% (inactive); in the assay with 786-0 renal, 95.9% (inactive); in the assay on COLO 205 colon, 113% (inactive).
Take `CC(=O)OC(C)C(=O)NCC(C)O` (centres undefined): the growth with NCI-H23 lung is 100% (inactive); in the assay with HOP-62 NSCLC, 100% (inactive); in the assay on NCI-H460 lung it was 98.2% (inactive); in the assay on HOP-92 NSCLC it was 98% (inactive); in the assay on NCI-H522 lung it was 109% (inactive); with A549/ATCC NSCLC it was 108% (inactive). Further, the growth in the assay with 786-0 renal was 94.9% (inactive); in the assay with COLO 205 colon, 107% (inactive).
In the case of `CC(C)(O)C(=O)O`, the growth is 106% (inactive) with NCI-H23 lung; 98.6% (inactive) with NCI-H322M lung; 99.9% (inactive) in the assay with HOP-62 NSCLC; 103% (inactive) with NCI-H460 lung; 91.7% (inactive) with HOP-92 NSCLC; 103% (inactive) with NCI-H522 lung. The growth was 102% (inactive) in the assay on A549/ATCC NSCLC, 95.4% (inactive) in the assay with 786-0 renal and 104% (inactive) with COLO 205 colon.
In the case of `CCCCCCCCCCNC(=O)CI`, the growth is -48.8% (active) in the assay with NCI-H23 lung; -20.8% (active) with HOP-62 NSCLC; 101% (inactive) in the assay with NCI-H460 lung; -79% (active) with HOP-92 NSCLC; 95.1% (inactive) in the assay on A549/ATCC NSCLC; -81.2% (active) in the assay with 786-0 renal. Moreover, the growth in the assay on COLO 205 colon is -20% (active).
Take `O=C1OC(C(O)C(O)CO)C(O)=C1O` (centres undefined): the growth is 113% (inactive) and 98.1% (inactive) in the assay on NCI-H23 lung; 111% (inactive) and 97.3% (inactive) in the assay with NCI-H322M lung; 94.4% (inactive) and 88.1% (inactive) in the assay on HOP-62 NSCLC; 96.8% (inactive) and 112% (inactive) with NCI-H460 lung; 89.5% (inactive) in the assay with HOP-92 NSCLC; 8.89% (active) and 80% (inactive) in the assay on NCI-H522 lung. In addition, the growth was 104% (inactive) and 74.9% (inactive) in the assay with A549/ATCC NSCLC; 95% (inactive) and 97.2% (inactive) in the assay with 786-0 renal; 101% (inactive) and 96.9% (inactive) with COLO 205 colon.
As to `CC(=O)Nc1ccc(S(N)(=O)=O)cc1`, the growth with NCI-H23 lung is 100% (inactive); with HOP-62 NSCLC, 89.4% (inactive) and 103% (inactive); in the assay with NCI-H460 lung it was 102% (inactive) and 105% (inactive); with HOP-92 NSCLC it was 96.6% (inactive); with NCI-H522 lung, 98.3% (inactive) and 80.4% (inactive); in the assay on A549/ATCC NSCLC, 96% (inactive) and 103% (inactive). Besides, the growth was 97.9% (inactive) and 94.5% (inactive) in the assay on 786-0 renal; 99.7% (inactive) and 102% (inactive) in the assay with COLO 205 colon.
